# Assay outcomes deposited in PubChem BioAssay by National Center for Advancing Translational Sciences (NCATS).
# ELG1 DNA repair: inhibitors of ELG1-dependent DNA repair in HEK293T cells | HEK293T ELG1-luciferase reporter, luminescence, 16 h; DNA damage induced by 5-fluorouridine | Potency, µM (series often up to 46.1 µM), for inactives: top-dose activity change, negative = inhibition, most hits filed as inhibitors | 330,000 compounds, 2.3% hits | AID 504467; further: on the % scale 0 is the no-effect control and ±100 the full control effect; nearly all actives have a fitted effect of over 55% in size
#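 Luminescence from the luciferase reporter, measured 30 min after ONE-Glo reagent at room temperature, was the read-out. Beforehand, 2,000 cells per well were exposed for 16 hr at 37 °C to 5-fluorouridine together with compound or vehicle.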
# RORgamma inh: blocks mouse ROR gamma transcriptional activity. Potency, µM (top dose mostly 53.6 µM), without a hit: at the top dose activity change, negative = inhibition, usual class: inhibitors. 310,000 compounds, 5.4% hits. Drosophila S2 Gal4-RORgamma UAS-luciferase reporter, 20 h. AID 2551; further: on the % scale 0 is the no-effect control and ±100 the full control effect; nearly all actives have a fitted effect of over 60% in size
# Target sequence (P51450 whole entry, looked up, the tested form may be a part): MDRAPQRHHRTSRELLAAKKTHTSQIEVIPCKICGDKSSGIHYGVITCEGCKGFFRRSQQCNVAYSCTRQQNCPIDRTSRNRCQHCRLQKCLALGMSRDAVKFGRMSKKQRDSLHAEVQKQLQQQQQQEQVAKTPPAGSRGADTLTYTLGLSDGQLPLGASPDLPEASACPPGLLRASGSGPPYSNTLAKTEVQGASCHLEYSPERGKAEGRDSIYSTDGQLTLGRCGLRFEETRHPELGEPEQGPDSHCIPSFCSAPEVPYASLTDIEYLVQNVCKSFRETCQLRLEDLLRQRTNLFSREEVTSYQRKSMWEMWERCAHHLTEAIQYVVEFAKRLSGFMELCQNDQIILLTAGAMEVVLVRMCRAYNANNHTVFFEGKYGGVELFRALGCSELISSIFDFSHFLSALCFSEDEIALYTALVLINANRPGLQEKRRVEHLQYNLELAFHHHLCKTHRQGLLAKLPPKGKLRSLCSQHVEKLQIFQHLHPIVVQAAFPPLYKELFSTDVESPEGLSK
#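 In this cell-based reporter format, copper sulfate (700 uM final) drives Gal4–ROR gamma fusion expression from a metallothionein promoter in Drosophila Schneider cells; compounds preincubated 1 hr, reporter read after 20 hr at ambient temperature.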
# Gal4-VP16 FLuc: Gal4-VP16 reporter inhibition counter-screen; Drosophila S2 Gal4-VP16 UAS-luciferase, luminescence, 20 h; Potency, µM (titrated, usually from 53.6 µM), inactives show at the highest dose activity, negative = inhibition, usual class: inhibitors; 310,000 compounds, 3.5% hits; AID 2546;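 further: Gal4-VP16 expression switched on by copper sulfate through the metallothionein promoter; on the % scale 0 is the no-effect control and ±100 the full control effect; nearly all actives have a fitted effect of over 50% in size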
# SW480 rereplic: DNA re-replication induction in SW480 cells | 340,000 compounds, 1.8% hits | Potency, µM (titrated, usually from 46.1 µM), inactives show at the top dose re-replication activation, most hits filed as activators | SW480 DNA re-replication, Hoechst DNA content imaging, 48 h; further: % of control where 0% means no effect; nearly all actives have a fitted effect of over 55% in size
#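 SW480 cells exposed to compounds for 48 hr at 37 C, 5% CO2, then Hoechst-stained 40 min. Nuclear DNA content imaged by fluorescence scanning (405 nm excitation, 500-530 nm emission); re-replication scored as increased high-intensity nuclei.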
# MCF10A rerep: induces DNA re-replication in MCF 10a normal breast cells; MCF 10A DNA re-replication, Hoechst nuclear intensity, 48 h; Potency, µM (top dose mostly 46.1 µM), for the others: top-dose activity, positive = re-replication, usual class: activators; 350,000 compounds, 2.9% hits; further: % of control where 0% means no effect; nearly all actives have a fitted effect of over 50% in size
# Numbers without * were called inactive; ? = inconclusive; · = no result given; [ ] = remark or other dose. Hits are enriched below; roughly 10% of the tested compounds scored in any of these assays. The call rests on the fitted dose curve; in most records, active means well fitted curve in the direction sought with a large enough effect; inconclusive means small, poorly fitted or top-dose-only effect, or another doubt; inactive means no such curve, though single readings can be large; an effect the other way counts as inactive or inconclusive. Potency means the concentration at half of the fitted maximal effect.
SMILES,ELG1 DNA repair,RORgamma inh,Gal4-VP16 FLuc,SW480 rereplic,MCF10A rerep
COCCCN(C(=S)Nc1cc(Cl)cc(Cl)c1)C(C)c1ccccn1 (centres undefined),?,7.08µM*,?,-17.8%,?
c1ccc(-c2nc3ccccc3o2)nc1,?,-11.5%,-12.5%,-2.7%,4.0%
Cc1[nH][nH]c(=O)c1C(c1c(C)[nH][nH]c1=O)c1cn(Cc2ccc(F)cc2)c2ccccc12,-15.2%,?,-19.2%,9.2µM*,?
Cc1ccc(S(=O)(=O)Nc2ccc(C(=O)Nc3ccncc3)cc2)cc1,?,35.3%,-10.7%,3.26µM*,15.3%
CC(C)CSC1=NSC2=NC(=O)/C(=C\c3coc4ccccc4c3=O)C(=N)N12,-1.2%,15.9%,1.7%,-9.3%,20.6µM*
CC1=Nc2ccccc2/C1=C/c1c(C)[nH]c2ccccc12,·,·,·,10.3µM*,0.82µM*
CC(=O)Nc1ccc(S(=O)(=O)N2CCN=C2c2ccccc2)cc1,8.2µM*,5.0%,-5.1%,-1.1%,9.3%
NC(=O)CN(c1ccc(Oc2ccccc2)cc1)S(=O)(=O)c1ccccc1,-12.5%,1.0%,18.1%,1.8%,5.4%
Cc1ccc2c(c1)c(N=O)c(O)n2Cc1ccc(Cl)cc1,?,?,?,15.0%,0.9%
O=C(NC1CCCCC1)C(=S)NC1CCCCC1,?,?,-0.9%,·,·
CN(C)S(=O)(=O)c1ccc(Cl)c(NC(=O)CSc2nc3c(cc2C#N)C(=O)CC(C)(C)C3)c1,-16.1%,?,?,?,2.91µM*
N#C/C(=C\c1cn(CCOc2ccccc2)c2ccccc12)C(=O)NCc1cccs1,11.2%,0.0%,-30.0%,16.4µM*,?
COc1cccc(NC(=S)N2CCCN(Cc3ccc(F)cc3)C2)c1,0.1%,3.55µM*,?,2.9%,24.7%
COc1ccc(/C=N/Nc2ncnc(Cl)c2N)cc1OC,?,?,?,-34.5%,?
CC(=O)c1c(C)[nH]c(C(=O)CN2C(=O)NC(CCc3ccccc3)C2=O)c1C (centres undefined),-1.1%,9.2%,3.2%,-0.5%,-10.4%
CCCn1c(N)c(C(=S)NC(=O)C2CC2)c(=O)n(C)c1=O,10.3%,3.55µM*,3.98µM*,-2.2%,7.2%
Cc1cc(C)c(-c2c(O)c3cccnc3n(C)c2=O)c(C)c1,·,·,·,?,3.2%
c1ccc2c(c1)Cc1cc3cc4c(cc3nc1-2)OCO4,·,2.24µM*,2.24µM*,·,·
O=C(NCc1nc2ccccc2[nH]1)c1ccc(Cl)c(S(=O)(=O)N2CCCC2)c1,-25.4%,-11.2%,29.9%,-4.4%[9.22 µM],0.3%
COC(=O)c1ccc(N2CCOCC2)c(NC(=O)Nc2cccc(OC)c2)c1,?,-22.3%,-7.0%,-5.0%,7.3%
O=C(N/N=C/c1ccccn1)C(=O)N1CCCCCC1,1.3%,1.9%,-1.8%,-18.9%,-0.4%
COCc1nnc(NC(=O)c2ccc(S(=O)(=O)N3CCOCC3)cc2)o1,8.9%,11.2µM*,20µM*,-0.9%,5.6%
CCOC(=O)C1=C(C)Nc2nc(SCC)nn2C1c1ccc(OC)cc1 (centres undefined),?,-11.7%,-8.4%,-3.3%,13.1%
COc1ccc(-c2[nH]ncc2CN2C[C@@H]3CCC[C@H]2C3)c(F)c1,7.1%,3.5%,2.5%,-1.9%,17.7%
Cc1ccccc1CS(=O)(=O)c1ncc(Cl)c(C(=O)Nc2ccc(F)cc2)n1,?,?,?,-4.3%,?
SMILES,ELG1 DNA repair,RORgamma inh,Gal4-VP16 FLuc,SW480 rereplic,MCF10A rerep
O=C(CSc1nnc(-c2ccc3c(c2)OCO3)o1)Nc1ncc(Cl)cc1Cl,?,0.794µM*,0.562µM*,?,13µM*
C=C(C)CNC(=S)Nc1nc2c(cc1C(=O)OCC)CCCC2,?,5.01µM*,10µM*,-12.8%,0.6%
CCCC/C(O)=C1\C(=O)CCCC1=NCCc1c(C)[nH]c2ccccc12,?,30.4%,-2.7%,-3.1%,6.5%
Fc1ccc(NC(=S)N/N=C/c2ccc(F)c(F)c2)cc1,14.0%,0.708µM*,3.16µM*,-5.3%,-3.2%
CC(=O)Nc1nc(C)c(-c2csc(Nc3ccc(O)cc3)n2)s1,?,?,-26.3%,?,18.4µM*
COc1ccc(-n2ncc3c(N4CCC(C)CC4)ncnc32)cc1,?,8.91µM*,?,0.9%,7.7%
O=C(N/N=C/c1ccsc1)c1cc(-c2cccs2)nc2ccccc12,?,3.98µM*,4.47µM*,6.51µM*,5.8µM*
CCOC(=O)c1c(CN2CCOCC2)n(-c2ccccc2)c2cc(Br)c(O)cc12,23.1µM*,?,-10.2%,-21.7%,-1.1%
Fc1ccc2nc(Nc3nc4cc5c(cc4s3)OCCO5)sc2c1,?,11.2µM*,12.6µM*,19.7%,14.6µM*
CC(=O)N1N=C(c2ccc(Br)cc2)CC1c1cn(C)c2ccccc12 (centres undefined),1.6%,9.4%,-10.7%,23.9%,18.4µM*
CC(C)(C)c1ccc(C(=O)NCC2CCCN2S(=O)(=O)c2ccccc2)cc1 (centres undefined),0.0%,·,·,?,?
CCn1c2ccccc2c2cc(NC(=O)COC(=O)c3cc(OC)c(OC)cc3OC)ccc21,9.2µM*,13.3%,-4.5%,-4.7%,-2.0%
COc1cc2c(cc1NC(=O)COC(=O)[C@@H](NS(=O)(=O)c1cccc(Cl)c1)C(C)C)oc1ccccc12,3.8%,12.6µM*,11.2µM*,14.9%,7.0%
Cc1ccc(N2C(=O)N(CC(=O)Nc3cc(Cl)ccc3C)C(=O)C2C)cc1 (centres undefined),-3.4%,·,·,-2.3%,1.2%
COc1ccc(-c2sc(Nc3ccccc3)n[n+]2C)c(C)c1C,-12.2%,?,-6.2%,22.4%,?
O=C(c1cccc(C(F)(F)F)c1)C1CCCN(Cc2cccn2-c2ccccn2)C1 (centres undefined),?,-30.1%,-2.1%,13.4%,-3.4%
Cc1cccc(N=CC=C2OC(C)(C)C(C)(C)O2)c1,?,13.0%,?,20.6µM*,?
Cc1cc(=O)[nH]c(-n2nc(C)cc2C)n1,-20.0%,1.58µM*,3.16µM*,-3.5%,3.9%
COc1ccc(C(=O)O/N=C(\N)c2ccccn2)c(OC)c1,?,?,?,-3.6%,0.4%
CC1CCCCN1C(=O)c1cccc(NC2=C(Cl)C(=O)N(Cc3ccccc3)C2=O)c1 (centres undefined),10µM*,·,·,?,23.1µM*
COc1c(Br)cc(Br)cc1/C=N/NC(=O)c1cccnc1,-25.1%,?,?,4.4%,?
